Rows were chosen to be rich in hits. Some 3.5% of all compounds tested hit in one or more screens of this group.
mHTT CaM bind = disrupts binding of mutant huntingtin to calmodulin; P42858; AlphaScreen His-mHTT/GST-CaM binding, luminescence; inhibition, % at 15 µM; 190,000 tested, 3.6% active; AID 1671202;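 further: 0% = both proteins with DMSO and 100% = one protein alone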
Target sequence (P42858 whole entry, looked up, stated change not applied): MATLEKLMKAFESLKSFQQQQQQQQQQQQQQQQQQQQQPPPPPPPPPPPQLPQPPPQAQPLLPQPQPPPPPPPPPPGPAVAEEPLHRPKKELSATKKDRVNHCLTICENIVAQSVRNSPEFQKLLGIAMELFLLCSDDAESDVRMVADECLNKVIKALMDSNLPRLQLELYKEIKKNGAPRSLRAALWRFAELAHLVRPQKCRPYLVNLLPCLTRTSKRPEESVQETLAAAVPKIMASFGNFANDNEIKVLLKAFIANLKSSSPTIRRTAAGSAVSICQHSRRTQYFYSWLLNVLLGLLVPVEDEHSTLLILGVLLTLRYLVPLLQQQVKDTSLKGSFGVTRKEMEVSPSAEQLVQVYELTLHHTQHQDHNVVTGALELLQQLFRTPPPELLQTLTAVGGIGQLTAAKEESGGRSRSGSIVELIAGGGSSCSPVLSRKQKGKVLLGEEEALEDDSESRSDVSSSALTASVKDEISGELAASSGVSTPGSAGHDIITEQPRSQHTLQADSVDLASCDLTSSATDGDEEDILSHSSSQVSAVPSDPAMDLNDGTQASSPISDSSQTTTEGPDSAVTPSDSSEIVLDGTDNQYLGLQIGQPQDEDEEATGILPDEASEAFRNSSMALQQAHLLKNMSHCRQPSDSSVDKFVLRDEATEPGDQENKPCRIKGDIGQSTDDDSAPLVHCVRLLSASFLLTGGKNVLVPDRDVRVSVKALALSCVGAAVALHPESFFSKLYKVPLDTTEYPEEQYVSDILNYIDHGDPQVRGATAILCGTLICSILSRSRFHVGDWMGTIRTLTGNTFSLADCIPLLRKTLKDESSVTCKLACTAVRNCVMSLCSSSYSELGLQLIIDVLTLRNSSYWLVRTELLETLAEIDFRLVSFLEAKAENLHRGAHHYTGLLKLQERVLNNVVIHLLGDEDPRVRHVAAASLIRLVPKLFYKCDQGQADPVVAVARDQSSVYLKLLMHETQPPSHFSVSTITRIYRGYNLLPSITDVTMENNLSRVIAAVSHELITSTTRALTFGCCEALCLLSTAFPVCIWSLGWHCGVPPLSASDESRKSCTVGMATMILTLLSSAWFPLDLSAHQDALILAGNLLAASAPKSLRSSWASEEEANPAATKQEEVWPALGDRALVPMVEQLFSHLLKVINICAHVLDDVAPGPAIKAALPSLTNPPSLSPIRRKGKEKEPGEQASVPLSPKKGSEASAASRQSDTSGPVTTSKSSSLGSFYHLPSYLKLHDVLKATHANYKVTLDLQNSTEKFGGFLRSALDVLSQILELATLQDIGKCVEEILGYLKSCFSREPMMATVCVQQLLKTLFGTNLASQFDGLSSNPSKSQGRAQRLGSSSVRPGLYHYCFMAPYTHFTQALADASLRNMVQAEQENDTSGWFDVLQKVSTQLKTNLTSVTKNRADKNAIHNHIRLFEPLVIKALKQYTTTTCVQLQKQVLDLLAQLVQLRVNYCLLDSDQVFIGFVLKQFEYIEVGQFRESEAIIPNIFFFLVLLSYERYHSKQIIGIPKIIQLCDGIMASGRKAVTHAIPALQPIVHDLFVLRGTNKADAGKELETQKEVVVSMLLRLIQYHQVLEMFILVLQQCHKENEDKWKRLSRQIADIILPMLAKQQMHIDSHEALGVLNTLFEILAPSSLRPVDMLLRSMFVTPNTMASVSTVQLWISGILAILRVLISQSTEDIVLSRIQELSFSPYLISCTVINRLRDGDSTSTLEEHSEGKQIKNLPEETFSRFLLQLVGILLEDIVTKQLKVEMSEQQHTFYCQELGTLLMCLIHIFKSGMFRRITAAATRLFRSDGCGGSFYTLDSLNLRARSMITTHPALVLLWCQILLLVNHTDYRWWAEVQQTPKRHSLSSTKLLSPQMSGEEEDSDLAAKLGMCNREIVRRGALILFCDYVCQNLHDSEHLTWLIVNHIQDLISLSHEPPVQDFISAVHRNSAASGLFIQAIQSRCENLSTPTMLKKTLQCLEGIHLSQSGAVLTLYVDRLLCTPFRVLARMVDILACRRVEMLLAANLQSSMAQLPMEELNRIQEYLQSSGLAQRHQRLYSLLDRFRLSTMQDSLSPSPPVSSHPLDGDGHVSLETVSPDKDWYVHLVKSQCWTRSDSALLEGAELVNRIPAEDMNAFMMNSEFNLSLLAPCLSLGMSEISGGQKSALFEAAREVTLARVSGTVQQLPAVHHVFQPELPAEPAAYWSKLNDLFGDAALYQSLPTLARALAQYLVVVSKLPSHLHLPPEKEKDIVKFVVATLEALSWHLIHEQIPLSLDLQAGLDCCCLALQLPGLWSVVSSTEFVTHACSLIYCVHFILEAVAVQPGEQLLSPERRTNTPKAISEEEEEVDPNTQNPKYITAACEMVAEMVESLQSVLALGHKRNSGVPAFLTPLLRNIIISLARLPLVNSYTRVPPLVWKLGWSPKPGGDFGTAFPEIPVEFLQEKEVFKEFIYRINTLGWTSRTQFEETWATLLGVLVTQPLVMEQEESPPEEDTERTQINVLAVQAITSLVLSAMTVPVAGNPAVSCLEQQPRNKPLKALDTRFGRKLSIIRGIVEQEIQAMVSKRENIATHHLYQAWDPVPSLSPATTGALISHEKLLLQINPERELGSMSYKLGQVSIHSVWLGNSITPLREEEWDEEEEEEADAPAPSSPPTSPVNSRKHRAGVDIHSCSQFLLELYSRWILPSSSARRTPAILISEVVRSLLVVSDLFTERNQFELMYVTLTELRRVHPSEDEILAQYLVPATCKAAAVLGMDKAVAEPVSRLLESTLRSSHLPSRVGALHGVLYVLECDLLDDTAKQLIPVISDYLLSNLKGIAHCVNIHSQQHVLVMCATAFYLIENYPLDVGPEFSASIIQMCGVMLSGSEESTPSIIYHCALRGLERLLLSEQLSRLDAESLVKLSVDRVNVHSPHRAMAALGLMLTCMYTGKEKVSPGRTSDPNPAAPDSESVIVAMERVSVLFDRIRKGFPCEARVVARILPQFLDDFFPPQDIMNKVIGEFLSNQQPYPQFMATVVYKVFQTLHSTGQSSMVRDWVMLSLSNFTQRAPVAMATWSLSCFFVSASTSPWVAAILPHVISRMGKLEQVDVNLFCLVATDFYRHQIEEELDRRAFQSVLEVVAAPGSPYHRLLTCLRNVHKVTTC
Pf apPOL inh = Pf-apPOL DNA polymerase inhibition. Recombinant Pf-apPOL, molecular beacon fluorescence, 1.5 h. inhibition, % at 10 µM. 210,000 tested, 0.25% active
Active calls of the source: *; . = no result given; + = active, no number. No stated cut-off is given here; in the data, active means inhibition above about 50%; inactive means the rest.

SMILES	mHTT CaM bind	Pf apPOL inh
CCCCCSc1nnc2c(n1)OC(c1cccnc1)Nc1ccccc1-2 (centres undefined)	6.0	-3.3
CC(O)c1cccc(-c2ccc(CN3C[C@]4(CO)OC(CO)C[C@@H]4S3(=O)=O)cc2)c1 (some centres undefined)	1.9	-2.8
CS(=O)(=O)CS(=O)(=O)C1=C(N2CCOCC2)C2CCN1CC2	-7.0	3.2
CN1c2cc(F)ccc2C(=O)NC12CCN(C(=O)NCCc1ccccc1)CC2	-9.9	-3.5
COc1ccc(/C=C2\C(=O)NN(c3ccc(Cl)c(Cl)c3)C2=O)cc1	5.0	-4.6
CCN1c2ccc(C)cc2C(=O)NC12CCN(C(=O)c1ccccc1Cl)CC2	8.8	-4.2
COc1ccc(C(=O)Nc2nnc(C3CC(=O)N(c4ccccc4)C3)o2)cc1OC (centres undefined)	61.3*	-1.7
C=CCSc1nnc2c(n1)OC(c1ccco1)N(C(C)=O)c1ccccc1-2 (centres undefined)	5.0	-7.1
CC(=O)c1c(C(C)=O)c(C)n(CCc2c[nH]c3ccccc23)c1C	5.4	-12.7
COc1ccc(S(=O)(=O)N2CCC(c3noc(-c4cccc(F)c4)n3)CC2)cc1	-8.2	-5.9
COc1cc(O)c(C(CCN2CCOCC2)c2ccc(N(C)C)cc2)c(OC)c1 (centres undefined)	58.3*	-6.6
COCCN=C1Nc2ccccc2CNC12CCN(C(=O)COc1ccccc1C)C2 (centres undefined)	19.7	-4.3
Clc1cccc(OCCOCCN2CCOCC2)c1	-0.8	-34.8
O=C(c1cc2ccccc2o1)N1CCN(c2ccc(Cl)cc2[N+](=O)[O-])CC1	57.0*	3.7
COc1ccc(CNS(=O)(=O)c2ccc3nc(-c4ccccc4)[nH]c3c2)cc1	4.0	8.5
Cc1ccc(NC(=O)c2cc(S(=O)(=O)NCCc3ccccc3)ccc2F)cc1Cl	5.0	1.4
CCSc1nnc2c(n1)OC(c1cc(OC)c(O)c(OC)c1)Nc1ccccc1-2 (centres undefined)	-3.0	94.6*
Cc1ccc(Cl)cc1N1CCN(C(=O)C2Oc3ccccc3NC2=O)CC1 (centres undefined)	81.2*	0.1
COc1ccc(OC)c(C=C2Oc3c(ccc(O)c3CN3CCC(C)CC3)C2=O)c1	-5.0	-4.6
COc1cc(S(=O)(=O)N2CCN(c3ccc(F)cc3)CC2)c(OC)cc1Br	1.2	-6.2
Brc1ccc2c(c1)OCCOCCOc1ccc(Br)cc1OCCO2	-12.0	1.9
Cc1cccc(C(=O)N=c2sc(C)cn2CC(=O)N2CCCC2)c1	1.3	0.0
Cc1oc(C(=O)O)cc1COc1cccc2cccnc12	73.8*	0.3
COC(=O)c1ccccc1NC(=O)N1CCC2(CC1)Nc1cc(F)ccc1-n1cccc12	46.0	2.3
O=C(CN1C(=O)/C(=C/c2ccccc2)Sc2ccccc21)NCc1ccccn1	72.0*	-7.5
SMILES	mHTT CaM bind	Pf apPOL inh
CCC(=O)NC(c1ccco1)c1ccc2cccnc2c1O (centres undefined)	100.0*	3.0
COC(CNC(=O)c1ccc(N2CCN(c3ccccn3)CC2)c([N+](=O)[O-])c1)OC	9.0	2.1
N#C/C(=C\C=C\c1ccco1)c1nc2ccccc2s1	76.3*	-10.5
Cc1cccc(N2CCN(C(=O)c3ccc4c(c3)NC(=O)c3ccccc3S4)CC2C)c1 (centres undefined)	100.0*	-9.7
O=C(Cc1ccc(Cl)cc1)N1CCC2(CC1)NC(=O)N(Cc1cccc(Cl)c1)C2=O	37.5	-11.0
Cc1cc(C(N)=NO)n(C)n1	.	-4.7
O=C(c1ccc(F)cc1)N1CCC(CCOc2ccccc2F)CC1	3.8	-3.4
O=[N+]([O-])c1ccc(Cl)c(S(=O)(=O)Nc2ccc3oc4c(c3c2)CCCC4)c1	68.0*	21.5
OC[C@@H]1[C@@H](c2ccc(Cl)cc2)C(c2ccccc2)=NN1c1ccccc1	86.4*	-4.6
COc1cccc(NC(=O)C2CCCN(C(=O)c3cccc(C)c3)C2)c1 (centres undefined)	32.5	-9.8
O=C(CN1C(=O)c2ccccc2S1(=O)=O)N1CCCCCC1	2.0	50.7*
COc1ccc(CN2CCc3nc(N4CCC(C)CC4)ncc3C2)cc1	4.1	-2.0
Cc1[nH]c2ccccc2c1CN1CCc2ccccc2C1	61.5*	-4.8
CCn1c(=O)c(N2CCCC(C(=O)NCCCN3CCCCCC3)C2)nc2ccccc21 (centres undefined)	93.6*	-3.7
COc1ccccc1C(=O)N1CCc2c(c(-c3nc(C4CC4)no3)nn2C)C1	-1.3	-6.1
Cc1nc2n(Cc3ccccc3)c3ccccc3n2n1	-8.2	-2.4
CC1(C)CC(=O)C2=C(C1)OC(N)=C(C#N)C2c1cn(-c2ccccc2)nc1-c1ccccc1 (centres undefined)	76.5*	1.0
Cc1ccc2c(c1)NC1(CCN(C(=O)c3ccccc3Br)CC1)c1cccn1-2	89.0*	-5.0
CCOc1ccc(C2CC(c3cccc(OC)c3)n3nc(N)nc3N2)cc1 (centres undefined)	16.1	-4.8
CC(C)N(C(=O)Nc1ccccc1)C(C)C	-7.6	-42.1
CC(=O)N1CCN(c2cc(Oc3cc(C)ccc3Cl)ncn2)CC1	6.5	-3.8
CC1(C)C(C=C(Cl)Cl)C1C(=O)Nc1sc2c(c1C#N)CCCC2 (centres undefined)	-2.0	91.8*
COc1ccc(CC(=O)N2CC3CC(NC(=O)c4ccccc4)C2C3)cc1 (centres undefined)	4.5	-5.5
O=C(Nc1c2c(nn1-c1ccc([N+](=O)[O-])cc1)CSC2)c1ccco1	28.0	17.0
S=c1[nH]nc(-c2ccccn2)n1/N=C/C=C/c1ccco1	+	.
SMILES	mHTT CaM bind	Pf apPOL inh
O=C1Nc2cc(C(=O)N3CCN(c4cccc(Cl)c4)CC3)ccc2N2CCCCC12 (centres undefined)	93.0*	2.0
COc1ccc(NC(=O)C2(C)Oc3cccnc3N(C)C2=O)cc1F (centres undefined)	-4.5	-3.5
N=C1S/C(=C\c2ccc(-c3ccccc3F)o2)C(=O)N1c1nccs1	27.0	0.8
COC(=O)c1sccc1S(=O)(=O)NCC1CCN(C(=O)Oc2ccccc2)CC1	-1.7	-12.5
CCOc1ccc(N=C2C(=O)Nc3ccc(C)c(Br)c32)cc1	57.0*	-2.0
O=C(CCS(=O)(=O)c1cccs1)Nc1ccc(F)cc1	8.0	-4.3
CCOc1ccc(NC(=O)CN(c2ccc(CC)cc2)S(C)(=O)=O)cc1	-3.8	-0.7
CCOc1ccc(C2C(=O)N(C3CCCCC3)CC(=O)N2Cc2ccccc2Cl)cc1OC (centres undefined)	58.0*	-6.8
O=C(c1cc(S(=O)(=O)N2CCOCC2)ccc1Cl)N1CCCCC1	-3.6	0.2
COC(=O)c1sccc1Oc1ccc(C(F)(F)F)cc1NC(=O)c1c(-c2c(F)cccc2Cl)noc1C	.	1.5
Cc1cccc(N=Cc2cc3c(cc2[N+](=O)[O-])OCO3)c1	86.0*	1.7
O=C(O)C1CSC(c2ccc(Cl)c(Cl)c2)N1 (centres undefined)	2.0	3.6
Cc1c(C)n(CC(O)CNC(C)c2ccccc2)c2ccccc12 (centres undefined)	30.6	-4.5
O=c1[nH]c(CN2CCOCC2)nc2ccccc12	.	-18.1
Cc1ccc(C(=O)N2CCCC(c3ccnc(Nc4ccccc4)n3)C2)s1 (centres undefined)	61.4*	-2.3
O=C(NCCCN1CCN(c2cccc(Cl)c2)CC1)C1CCN(c2ccncc2)CC1	95.3*	7.1
Cc1ccc(C2Nc3ccccc3NC3=C2C(=O)CC(c2ccccc2F)C3)cc1 (centres undefined)	39.0	-3.8
CC(C)c1noc(COC2CCCN(C(=O)NCc3ccco3)C2)n1 (centres undefined)	0.1	1.4
O=C(CSc1nc(=O)[nH]c2c1CCC2)c1ccc(Cl)cc1	36.5	75.7*
O=C(Nc1ccc2oc(-c3ccccc3Cl)nc2c1)c1cncc(Br)c1	-8.0	-22.5
